Inconclusive results are not listed. Calls of active or inactive are those of the source. Unless noted, calls follow the shape of the full dose curve.
What was measured:
[1] = qHTS for Inhibitors of the Functional Ribonucleoprotein Complex (vRNP) of Lassa (LASV) Arenavirus: LASV Primary Screen - GLuc reporter signal (AID 1347082; calls by dose curve; tested in HEK293 reporter line; also: series mostly up to about 57 µM; nearly all actives have a fitted effect of over 60% in size)
[2] = qHTS for Inhibitors of the Functional Ribonucleoprotein Complex (vRNP) of Lassa (LASV) Arenavirus: Viability assay - alamar blue signal for LASV Primary Screen (AID 1347083; calls by dose curve; tested in HEK293 reporter line; also: nearly all actives have a fitted effect of over 80% in size; also: potency is read from the fitted curve at half-maximal effect; as to activity change, negative = reduced viability: series mostly up to about 57 µM)
[3] = qHTS for Inhibitors of the Functional Ribonucleoprotein Complex (vRNP) of Lymphocytic Choriomeningitis Arenaviruses (LCMV): Viability assay - alamar blue signal for LCMV Primary Screen (AID 1347085; calls by dose curve; tested in HEK293 reporter line; also: nearly all actives have a fitted effect of over 80% in size; also: potency is read from the fitted curve at half-maximal effect; as to activity change, negative = lower viability: series mostly up to about 57 µM)
[4] = target: Nucleoprotein (Lymphocytic choriomeningitis virus (strain Armstrong)) (UniProt P09992); test: qHTS for Inhibitors of the Functional Ribonucleoprotein Complex (vRNP) of Lymphocytic Choriomeningitis Arenaviruses (LCMV): LCMV Primary Screen - GLuc reporter signal (AID 1347086); also: series mostly up to about 57 µM; nearly all actives have a fitted effect of over 70% in size
Nucleoprotein (Lymphocytic choriomeningitis virus (strain Armstrong)), sequence (P09992 whole entry, looked up): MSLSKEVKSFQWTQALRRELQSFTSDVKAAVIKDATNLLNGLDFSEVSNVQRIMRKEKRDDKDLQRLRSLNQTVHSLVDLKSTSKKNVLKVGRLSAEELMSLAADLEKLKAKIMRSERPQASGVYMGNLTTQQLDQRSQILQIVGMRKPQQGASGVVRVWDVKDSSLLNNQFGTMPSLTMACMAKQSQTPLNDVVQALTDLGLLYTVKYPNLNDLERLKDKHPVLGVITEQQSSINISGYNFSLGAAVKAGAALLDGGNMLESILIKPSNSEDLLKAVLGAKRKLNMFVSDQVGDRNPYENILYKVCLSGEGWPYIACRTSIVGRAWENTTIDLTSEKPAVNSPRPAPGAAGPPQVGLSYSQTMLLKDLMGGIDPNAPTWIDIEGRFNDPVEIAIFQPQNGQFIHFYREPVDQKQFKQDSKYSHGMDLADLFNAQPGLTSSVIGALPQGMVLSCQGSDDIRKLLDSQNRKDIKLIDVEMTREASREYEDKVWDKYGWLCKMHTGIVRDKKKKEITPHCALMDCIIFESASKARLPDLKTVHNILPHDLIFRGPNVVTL
% is scaled to controls: 0 for no effect and ±100 for the full control effect.

O=C(NC[C@H](O)c1ccccc1)c1ccccc1
inactive: Potency [1] | Potency [2] | Potency [3] | Potency [4]

O=C(OCCc1ccccc1)c1ccccc1
inactive: Potency [1] | Potency [2] | Potency [3] | Potency [4]

COc1cc2cc(Oc3ccc4ccc(=O)oc4c3)c(=O)oc2cc1OC(C)=O
inactive: Potency [1] | Potency [2] | Potency [3] | Potency [4]

CCOc1c2ccoc2nc2c(OC)c(OC)ccc12
inactive: Potency [1] | Potency [2] | Potency [3] | Potency [4]

NC(=S)NCCC[C@H](N)C(=O)O
inactive: Potency [1] | Potency [2] | Potency [3] | Potency [4]

COc1cc2c(c(OC)c1OC)-c1c(cc(OC)c(OC)c1OC)C[C@](C)(O)[C@@H](C)C2
inactive: Potency [1] | Potency [2] | Potency [3] | Potency [4]

C=C[C@@H](C1=CC(=O)C(OC)=C(OC)C1=O)c1ccccc1
inactive: Potency [1] | Potency [2] | Potency [3] | Potency [4]

O=C1CCCCCCCCCCCCCCCO1
inactive: Potency [1] | Potency [2] | Potency [3] | Potency [4]

O=c1c(O[C@@H]2OC([C@H](O)CO)[C@H](O)[C@H]2O)c(-c2ccc(O)c(O)c2)oc2cc(O)cc(O)c12 (stereo partly drawn)
inactive: Potency [1] | Potency [2] | Potency [3] | Potency [4]

Cn1c2ccccc2c(=O)c2c(O)cccc21
inactive: Potency [1] | Potency [2] | Potency [3] | Potency [4]

CSCC[C@@H](N)C(=O)O
inactive: Potency [1] | Potency [2] | Potency [3] | Potency [4]

O=C1CCCC2[C@@H]3CCC[N@+]4([O-])CCC[C@H](CN12)C34 (stereo partly drawn)
inactive: Potency [1] | Potency [2] | Potency [3] | Potency [4]

COc1c(O)c(O)c2oc(-c3ccccc3)cc(=O)c2c1OC
inactive: Potency [1] | Potency [2] | Potency [3] | Potency [4]

CC(C)=CCC/C(C)=C/COc1c2ccoc2cc2oc(=O)ccc12
inactive: Potency [1] | Potency [2] | Potency [3] | Potency [4]

CCC(=O)OCCC(C)CCC=C(C)C (stereo not drawn)
inactive: Potency [1] | Potency [2] | Potency [3] | Potency [4]

CCCCCCCCC1CCC(=O)O1 (stereo not drawn)
inactive: Potency [1] | Potency [2] | Potency [3] | Potency [4]

O=c1c(-c2ccc(O)cc2)coc2cc(OC3OC(CO)C(O)C(O)C3O)ccc12 (stereo not drawn)
inactive: Potency [1] | Potency [2] | Potency [3] | Potency [4]

CC[C@H]1OC(=O)[C@H](C)[C@@H](O[C@H]2C[C@@](C)(OC)[C@@H](O)[C@H](C)O2)[C@H](C)[C@@H](O[C@@H]2O[C@@H](C)C[C@H](N(C)C)[C@@H]2O)[C@](C)(O)C[C@@H](C)C(=O)[C@H](C)[C@@H](O)[C@]1(C)O
inactive: Potency [1] | Potency [2] | Potency [3] | Potency [4]

O=Cc1ccnc2ccccc12
inactive: Potency [1] | Potency [2] | Potency [3] | Potency [4]

C/C=C/C=C/CO
inactive: Potency [1] | Potency [2] | Potency [3] | Potency [4]

COc1cc(-c2oc3cc(O)cc(O)c3c(=O)c2O[C@@H]2O[C@H](CO)[C@@H](O)[C@H](O)[C@H]2O)cc(OC)c1O
inactive: Potency [1] | Potency [2] | Potency [3] | Potency [4]

COC(=O)C1=CO[C@@H](O[C@@H]2O[C@H](CO)[C@@H](O)[C@H](O)[C@H]2O)C2C1CC(O)O[C@H]2C (stereo partly drawn)
inactive: Potency [1] | Potency [2] | Potency [3] | Potency [4]

OCCN1C[C@H](O)[C@@H](O)[C@H](O)[C@@H]1CO
inactive: Potency [1] | Potency [2] | Potency [3] | Potency [4]

O=C(O)CC(=O)Nc1ccccc1C(=O)O
inactive: Potency [1] | Potency [2] | Potency [3] | Potency [4]

CC[C@H](C)/C=C(C)/C=C/C1=CC2=CC(=O)[C@]3(C)OC(=O)[C@@H](C(C)=O)[C@@H]3C2=CO1
inactive: Potency [1] | Potency [2] | Potency [3] | Potency [4]

CCCC(=O)OCC
inactive: Potency [1] | Potency [2] | Potency [3] | Potency [4]

CC(=O)NCC(=O)N1[C@H]2CC[C@H]1c1cc(Nc3ncc(C(F)(F)F)c(NC4CCC4)n3)ccc12
active: Potency [2] 3.43 µM | Potency [3] 9.68 µM
inactive: Potency [1] | Potency [4]

CCCCC/C=C/CC(=O)OC
inactive: Potency [1] | Potency [2] | Potency [3] | Potency [4]

COCCOCCOCCOCCOC
inactive: Potency [1] | Potency [2] | Potency [3] | Potency [4]

C/C(=C\CNc1ncnc2c1ncn2[C@@H]1O[C@H](CO)[C@@H](O)[C@H]1O)CO
inactive: Potency [1] | Potency [2] | Potency [3] | Potency [4]

COc1cc(-c2ccccc2)nc2ccccc12
inactive: Potency [1] | Potency [2] | Potency [3] | Potency [4]

C=CC(C)(CCC=C(C)C)OC(=O)CC (stereo not drawn)
inactive: Potency [1] | Potency [2] | Potency [3] | Potency [4]

CC/C=C\CCOC(=O)CCCCC
inactive: Potency [1] | Potency [2] | Potency [3] | Potency [4]

CC(C)C1C(=O)O[C@@H]2CCN3CC=C(COC(=O)[C@](C)(O)[C@]1(C)O)[C@H]23 (stereo partly drawn)
inactive: Potency [1] | Potency [2] | Potency [3] | Potency [4]

Cn1c(=O)c2[nH]c(=O)[nH]c2n(C)c1=O
inactive: Potency [1] | Potency [2] | Potency [3] | Potency [4]

COC(=O)CC(C)CCC=C(C)C (stereo not drawn)
inactive: Potency [1] | Potency [2] | Potency [3] | Potency [4]

CCCCCCC(=O)OCC
inactive: Potency [1] | Potency [2] | Potency [3] | Potency [4]

COc1ccc(CO)cc1
inactive: Potency [1] | Potency [2] | Potency [3] | Potency [4]

COc1cc(O)c(C(C)=O)c2c1C=CC(C)(C)O2
inactive: Potency [1] | Potency [2] | Potency [3] | Potency [4]

O=C(O)c1ccccc1Cc1ccccc1
inactive: Potency [1] | Potency [2] | Potency [3] | Potency [4]

COc1cc2c(O)c3c(c(-c4ccc5c(c4)OCO5)c2cc1OC)C(=O)OC3
inactive: Potency [1] | Potency [2] | Potency [3] | Potency [4]

CC1(C)C(CO)=CC(=O)C2=C1SCC(=O)N2
inactive: Potency [1] | Potency [2] | Potency [3] | Potency [4]

C#C[C@]1(O)CC[C@@H]2[C@@H]3CCC4=CC(=O)CC[C@@H]4[C@H]3CC[C@@]21CC
inactive: Potency [1] | Potency [2] | Potency [3] | Potency [4]

COC(=O)c1ccc2c(c1O)C(=O)c1ccccc1C2=O
inactive: Potency [1] | Potency [2] | Potency [3] | Potency [4]

O=Cc1ccc(O)cc1O
inactive: Potency [1] | Potency [2] | Potency [3] | Potency [4]

CC(O)CC(=O)O (stereo not drawn)
inactive: Potency [1] | Potency [2] | Potency [3] | Potency [4]

O=C(/C=C/c1ccc(O)cc1)OCc1occc(=O)c1O[C@@H]1OC(CO)[C@@H](O)[C@H](O)[C@@H]1O (stereo partly drawn)
inactive: Potency [1] | Potency [2] | Potency [3] | Potency [4]

CCCCC/C=C\C/C=C\C/C=C\C=C\C(O)CCCC(=O)O (stereo not drawn)
inactive: activity change, negative = inhibition [1] -8.78% [at 0.757 µM] | activity change, negative = reduced viability [2] 7.65% [at 0.757 µM] | activity change, negative = lower viability [3] 16.2% [at 0.757 µM] | activity change, negative = inhibition [4] -6.07% [at 0.757 µM]

C=C[C@]1(C)Cc2occ(C)c2C[C@H]1C(=C)C(=O)O
inactive: Potency [1] | Potency [2] | Potency [3] | Potency [4]

CC(=O)O[C@@H]1[C@H](OC(=O)CC(C)C)c2c(ccc3ccc(=O)oc23)OC1(C)C
inactive: Potency [1] | Potency [2] | Potency [3] | Potency [4]

CCCCCCCCCCCCCCCCC
inactive: Potency [1] | Potency [2] | Potency [3] | Potency [4]

COc1ccc([C@@H](OC)[C@@]2(Cc3ccc(O)cc3)N=C(N)N(C)C2=O)cc1
inactive: Potency [1] | Potency [2] | Potency [3] | Potency [4]

O=c1c(O)c(-c2ccccc2)oc2cc(O)cc(O)c12
inactive: Potency [1] | Potency [2] | Potency [3] | Potency [4]

CCCCC(C=O)NC(=O)C(CC(C)C)NC(=O)OCc1ccccc1 (stereo not drawn)
inactive: Potency [1] | Potency [2] | Potency [3] | Potency [4]

COc1cc2c(c(OC)c1OC)-c1c(cc(OC)c(OC)c1OC)CC(C)C(C)C2 (stereo not drawn)
inactive: Potency [1] | Potency [2] | Potency [3] | Potency [4]

Cc1ccc2ccccc2n1
inactive: Potency [1] | Potency [2] | Potency [3] | Potency [4]

C/C=C/c1cc(OC)c2c(c1)[C@H](C)[C@@H](c1ccc(O)c(OC)c1)O2
inactive: Potency [1] | Potency [2] | Potency [3] | Potency [4]

O=C(O)[C@H]1O[C@H](Oc2cc3oc(-c4ccccc4)cc(=O)c3c(O)c2O)[C@H](O)[C@@H](O)[C@H]1O
inactive: Potency [1] | Potency [2] | Potency [3] | Potency [4]

CCCCC/C=C\C[C@@H]1O[C@H]1C(O)/C=C\C/C=C\CCCC(=O)O (stereo partly drawn)
inactive: activity change, negative = inhibition [1] 2.65% [at 0.757 µM] | activity change, negative = reduced viability [2] 5.76% [at 0.757 µM] | activity change, negative = lower viability [3] 11% [at 0.757 µM] | activity change, negative = inhibition [4] 17.5% [at 0.757 µM]

CC(C)(O)C1CC[C@@](C)([C@@H]2CC[C@]3(C)[C@H]2[C@H](O)CC2[C@@]4(C)CCC(O)C(C)(C)C4C(OC4OC(CO)C(O)C(O)C4O[C@@H]4OCC(O)C(O)C4O)C[C@]23C)O1 (stereo partly drawn)
inactive: Potency [1] | Potency [2] | Potency [3] | Potency [4]

C=C(CO)CC1CC(O)[C@]2(C)OC3CC4OC5C[C@]6(C)O[C@]7(C)CCC8OC9C[C@]%10(C)OC%11C(C)=CC(=O)OC%11CC%10OC9C[C@@H](C)C8OC7CC6O[C@]5(C)C/C=C\C4OC3CC2O1 (stereo partly drawn)
inactive: Potency [1] | Potency [2] | Potency [3] | Potency [4]

COc1cc(C/C=C\c2ccccc2)c(OC)cc1O
inactive: Potency [1] | Potency [2] | Potency [3] | Potency [4]

CC1NC(C(=O)O)Cc2c1[nH]c1ccccc21 (stereo not drawn)
inactive: Potency [1] | Potency [2] | Potency [3] | Potency [4]

COc1c2c(cc3oc(CO[C@@H]4O[C@H](CO)[C@@H](O)[C@H](O)[C@H]4O)cc(=O)c13)O[C@H](C(C)(C)O)C2
inactive: Potency [1] | Potency [2] | Potency [3] | Potency [4]

O=C1N[C@@H](Cc2cnc[nH]2)C(=O)N2CCC[C@@H]12
inactive: Potency [1] | Potency [2] | Potency [3] | Potency [4]

C/C=C(/C)C(=O)O[C@@H]([C@H](O)c1cc2ccc(=O)oc2cc1OC)C(C)(C)O[C@@H]1O[C@H](CO)[C@@H](O)[C@H](O)[C@H]1O
inactive: Potency [1] | Potency [2] | Potency [3] | Potency [4]

CC(C)=CCCC(C)C=O (stereo not drawn)
inactive: Potency [1] | Potency [2] | Potency [3] | Potency [4]

— PubChem BioAssay (NCATS)
